Experimental findings from PubChem BioAssay (Tox21) are described below.

Activity calls are given as the source filed them. Where a call stands in place of a potency, no number is given. Calls come from the whole dose curve; as a rule, active = well fitted activation curve with a large enough effect in the repeat runs; inconclusive = weak or mixed curves; inactive = flat fitted curve, though single readings scatter.

This experiment in a line: Caspase-3/7 induction in CHO-K1 cells by small molecules, qHTS assay (AID 1346980). Note: nearly all actives have a fitted effect of over 15% in size. The following applies: CHO-K1 caspase-3/7 induction, Caspase-Glo luminescence, 17 h; series mostly up to 92.4 µM. From the text:
National Center for Advancing Translational Sciences [NCATS]
NIH Chemical Genomics Center [NCGC]
U.S. Environmental Protection Agency [EPA]
National Institutes of Environmental Health Sciences [NIEHS]
National Toxicology Program [NTP]
Apoptosis is a process of programmed cell death and plays a central role in the development of multicellular organisms. It is a highly regulated process and induces cell death by activating caspases, which are the members of cysteine aspartic acid-specific protease (caspase) family. Caspases involved in apoptosis are classified by their mechanism of action as initiator caspases (caspase-2, -8, -9 and -10) and executioner caspases (caspase-3, -6, and -7). Inhibition of apoptosis results in number of cancers, autoimmune diseases, inflammatory diseases and viral infection. To identify small molecule compounds that induce apoptosis, a homogeneous, luminescent Caspase-Glo 3/7 assay was used. Wild type CHO-K1 cells were used to screen Tox21 libraries for identifying caspase-3/7 activity inducers.
CHO-K1 cells were dispensed at 1,500 per well in 5uL of culture medium into white solid bottom 1536-well plates (Corning Life Sciences, Corning, NY) using a Multidrop Combi (Thermo Scientific, Waltham, MA) dispenser. The assay plates were incubated at 37 C and 5% CO2 for 5hr, and then 23nL of compounds dissolved in DMSO and positive control were transferred using a Pintool station (Wako, San Diego, CA). The assay plates were incubated at 37C and 5% CO2 for 17hr. For caspase-3/7 activity read, 4uL of Caspase-Glo 3/7 reagent (Promega Corporation, Madison, WI) was added to each well of the assay plates using Flying Reagent Dispenser (FRD, Aurora Discovery, San Diego, CA) and incubated the assay plates at room temperature for 30min. The luminescence signal was quantified using a ViewLux plate reader (Perkin Elmer, Shelton, CT).
Background: In qHTS, concentration-response curves come from the screen itself.
On to `O=[N+]([O-])c1ccc2[nH]ncc2c1`, for which the Potency entry is “inactive”.
Consider `O=S(=O)(Oc1ccc(Cl)cc1)c1ccccc1`, for which the Potency entry was “inactive”.
Then `CCCCC(CC)COC(=O)COc1ccc(Cl)cc1Cl` (stereo not given), with “inactive”; and `COc1cc2nc(N3CCN(C(=O)C4COc5ccccc5O4)CC3)nc(N)c2cc1OC` (stereo not given), with “inactive”.
The result for `CC[N+]1(CC)CCC(=C(c2ccccc2)c2ccccc2)C1C` (stereo not given) reads “inactive”; that for `CC1(c2ccccc2)OC(C(=O)O)=CC1=O` (stereo not given), “inactive”; that for `COC(=O)c1ccc(I)cc1S(=O)(=O)NC(=O)Nc1nc(C)nc(OC)n1`, “inactive”.
The result for `CC(=O)c1cccc([N+](=O)[O-])c1` reads “inactive”; that for `OC(CN1CCC(Cc2ccc(F)cc2)CC1)c1ccc(Cl)cc1` (stereo not given), “inactive”; that for `N=c1ccn2c(n1)O[C@H]1[C@H](O)[C@@H](CO)O[C@H]12`, “inactive”.
For the compound `C/C=C(/C(=C/C)c1ccc(OC(C)=O)cc1)c1ccc(OC(C)=O)cc1`, the Potency entry is “inactive”.
As for `OC(C#CCN1CCCC1)(c1ccccc1)c1ccccc1`, the Potency entry is “inactive”.
The result for `Clc1ccc2c(c1)CCc1cccnc1C2=C1CCNCC1` reads “inactive”; that for `CCn1cc(C(=O)O)c(=O)c2cnc(N3CCNCC3)nc21`, “inactive”; that for `CCOC(=O)C(O)c1ccccc1` (stereo not given), “inactive”.
The result for `C[C@@H]1C[C@H]2[C@@H]3CCC4=CC(=O)C=C[C@]4(C)[C@@]3(F)[C@@H](O)C[C@]2(C)[C@@]1(O)C(=O)COC(=O)c1ccncc1` reads “inactive”.
Then `CC[N+](C)(CC)CCOC(=O)C(O)(c1ccccc1)C1CCCCC1` (stereo not given), with “inactive”; and `Cc1ncc(CO)c(C=O)c1O`, with “inactive”.
On to `CC(=O)[O][Al][O]C(C)=O`, for which the Potency entry is “inactive”.
In the case of `CCCCC/C=C\C/C=C\CCCCCCCC(=O)NC(C)c1ccccc1` (stereo not given), the Potency result is “inactive”.
The result for `CCOC(=O)C(=O)CCc1ccccc1` reads “inactive”; that for `O=C(c1ccc(F)cc1)C1CCN(CCn2c(=S)[nH]c3ccccc3c2=O)CC1`, “inactive”; that for `O=C(OCCCCCCOC(=O)c1ccccc1)c1ccccc1`, “inactive”.
For the compound `CCCCNc1ccc(C(=O)OCCOCCOCCOCCOCCOCCOCCOCCOCCOC)cc1`, the Potency entry is “inactive”.
Then `CNCCCCOc1ccccc1Cc1ccccc1`, with “inactive”.
With `CO[C@@H]1[C@H](OC(=O)/C=C/C=C/C=C/C=C/C(=O)O)CC[C@]2(CO2)[C@H]1[C@@]1(C)O[C@@H]1CC=C(C)C`, the Potency result was “inactive”.
Then `CC(=O)NO`, with “inactive”; and `CN(C)CCOC(c1ccccc1)c1ccc(Br)cc1` (stereo not given), with “inactive”.
The result for `C=C(C)C(=O)OCCO` reads “inactive”; that for `COc1ccc(C)cc1[N+](=O)[O-]`, “inactive”.
The result for `O=C(O)c1ccccc1Cl` reads “inactive”.
In the case of `CN(C)CCN(Cc1ccsc1)c1ccccn1`, the Potency entry was “inactive”.
The result for `OCCNCc1ccccc1` reads “inactive”; that for `CCCCCCCCCCCC(=O)OC[C@@H](O)[C@H]1OC[C@H](OCCO)[C@H]1OCCO`, “inactive”; that for `C#C[C@]1(O)CC[C@H]2[C@@H]3CCc4cc(OC5CCCC5)ccc4[C@H]3CC[C@@]21C`, “inactive”.
The result for `c1ccc(CNCCNCc2ccccc2)cc1` reads “inactive”; that for `C=C(C)C(=O)OCC`, “inactive”; that for `C=C1[C@H]2CC[C@@H]3[C@H]2C(C)(C)CCC[C@]13C`, “inactive”.
Consider `CC(=O)OC[C@H]1O[C@@H](n2ncc(=O)[nH]c2=O)[C@H](OC(C)=O)[C@@H]1OC(C)=O`, for which the Potency entry was “inactive”.
Then `CCN(CC)CCOC(=O)C(c1ccccc1)C1CCCCC1` (stereo not given), with “inactive”.
